Most compounds without a hit are left out; they make up all but 0.63% or so of the library.
Platelet DG rel – inhibitors of platelet dense granule secretion, primary screen, cell-based, MLPCN, human platelets | human platelet-rich plasma, SFLLRN dense granule ATP release, luminescence | inhibition, %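 (compounds screened at 7.5 µM in platelet-rich plasma)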 | hit rate 0.22% among 300,000 | AID 1663, 2009;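 active = mean replicate score, as percent of positive control, at or above 50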
NTR1 ag – agonists of human NTR1, primary screen, imaging, U2OS cells, beta-arrestin-GFP, high content | NTR1-U2OS beta-arrestin-GFP spot imaging, agonist mode | Neurotensin receptor type 1 (Homo sapiens), P30989 | hit rate 0.17% among 330,000 | activation, % at 20 µM;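 active = activation at or above 40% of the spot to cytoplasm intensity ratio, with at least 20 cells analyzed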
Target sequence (P30989 whole entry, looked up): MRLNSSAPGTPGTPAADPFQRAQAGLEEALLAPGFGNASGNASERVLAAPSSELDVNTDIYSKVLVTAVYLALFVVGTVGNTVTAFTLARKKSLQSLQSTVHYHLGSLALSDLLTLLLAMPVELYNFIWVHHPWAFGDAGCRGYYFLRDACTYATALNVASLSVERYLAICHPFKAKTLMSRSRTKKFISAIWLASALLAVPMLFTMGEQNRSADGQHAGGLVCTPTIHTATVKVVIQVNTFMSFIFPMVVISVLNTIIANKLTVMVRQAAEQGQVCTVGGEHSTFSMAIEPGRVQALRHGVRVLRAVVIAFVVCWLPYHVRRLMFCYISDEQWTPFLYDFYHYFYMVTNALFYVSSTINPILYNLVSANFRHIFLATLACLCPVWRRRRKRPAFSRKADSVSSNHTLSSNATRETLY
HIF act – HIF pathway transcriptional activators, primary screen, cell-based, U2OS HRE-luciferase, luminescence | U2OS HRE-luciferase reporter; normalized: DMSO 0%, desferrioxamine 100% | activation, % at 7.5 µM (by protocol) | hit rate 0.32% among 300,000 | AID 1910, 2009;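 active = mean activation of at least 10% of the iron chelator positive control signal, with at least half of replicates also reaching 10%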
Large screens that a line does not name were inactive.

O=C(CN1CCOCC1)N/N=C/c1cccc2ccccc12	none
COc1ccc(CC(=O)NNS(=O)(=O)c2ccccc2[N+](=O)[O-])cc1OC	none
O=C(Cn1ncc2c3ccccc3n(Cc3ccccc3F)c2c1=O)NCCN1CCOCC1	HIF act 32.2
Cc1cccc(-c2n[nH]c(=S)n2-c2ccccc2)c1[N+](=O)[O-]	none
Cc1ccc2nsnc2c1NC(=O)CCc1ccccc1	none
COc1ccc2c(c1)c(C(=O)CN1CCc3ccccc3C1)c(C)n2C	HIF act 44.1
CN=c1scc(-c2ccccc2F)n1/N=C/c1ccc(O)c(O)c1O	Platelet DG rel 77 (no result: NTR1 ag)
O=C(NCCc1ccccc1)c1ccc(NC(=O)c2cccnc2)cc1	none
Cc1ccc(-c2nc(-c3ccccn3)no2)cc1	Platelet DG rel 52.4
c1cnc(N2CCN(c3nc4ccccc4n4cnnc34)CC2)nc1	none
CC(N)=Nc1ccc([N+](=O)[O-])cc1	none
Clc1ccc(CNCCC2=CCCCC2)cc1	none
COc1cccc2nc3cc(C)c(C)cc3nc12	Platelet DG rel 70
C=CCn1c(N2CCCCCC2)nc2c1c(=O)[nH]c(=O)n2C	HIF act 30
O=C(N/N=C/c1cc(Br)ccc1O)C(c1ccncc1)N1CCOCC1 (stereo not given)	HIF act 12.2
O=C(CC1C(=O)NCCN1Cc1ccoc1)NCc1cccc(OC(F)(F)F)c1 (stereo not given)	none
O=[N+]([O-])c1c(Nc2ccccn2)cc(Cl)c2nonc12	Platelet DG rel 59.4
Cc1ccc(C)c(N2CCN(C(=O)Cn3ncc4c([nH]c5ccc(C)cc54)c3=O)CC2)c1	none
O=C(COC(=O)c1cccs1)Nc1cccc(Cl)c1	none (no result: Platelet DG rel, HIF act)
COc1ccccc1OCC(=O)N/N=C/c1cccc2cccnc12	none
COc1ccc(CCNC(=O)c2cc(CC(C)C)on2)cc1OC	none
O=C(NC(=O)c1ccccc1)Nc1ccccn1	Platelet DG rel 82
NC(=O)c1sc2nc(-c3ccccc3)c3c(c2c1N)CCCC3	none
CCOc1cccc(/C=C/c2ccc3cccc(O)c3n2)c1O	none
O=C(NCc1cccs1)c1cc(-c2cccs2)on1	none
Cn1nc(-c2ccc(Cl)cc2)c2cc(C(=O)N3CCN(c4ccccn4)CC3)sc21	none (no result: HIF act)
O=C(Cn1c(SCC(=O)N2CCCc3ccccc32)nc2ccccc21)N1CCCC1	HIF act 70
CN(Cc1nc(CCc2ccccc2)no1)Cc1cccs1	none
Cc1ccc(-n2c(C)cc(C)c(C#N)c2=O)cc1	none
CC(=O)NC(CCS(C)(=O)=O)C(=O)Nc1cc(Cl)ccc1Cl (stereo not given)	none
Cc1cc(C)c2c(N)c(C(=O)Nc3ccccc3Br)sc2n1	none
Cc1cc(NC(=O)c2ccc3c(c2)OCO3)ccc1NC(=O)c1ccco1	Platelet DG rel 74.9
CCOC(=O)N1CCC(NC(=O)CC2C(=O)NCCN2Cc2ccc(C)cc2)CC1 (stereo not given)	none
CCOC(=O)c1c(S(=O)(=O)N2CCCC2)c(C)n(C)c1C	HIF act 47.6
Cc1ccc(-c2nnn(CC(=O)N(C)C3CCCCC3)n2)o1	none
CC(C)[C@@H](CO)NC(=O)c1ccc2c3n(nc2c1)-c1ccccc1CO3	Platelet DG rel 74.7
COC(=O)c1ccc(CN2CCN(Cc3ccc(F)cc3)C(CCO)C2)cc1 (stereo not given)	none
Cc1ccnc(N2C(=O)c3ccccc3C2O)c1 (stereo not given)	Platelet DG rel 69
COc1ccc(OC)c(/C=N/Nc2nncn2/N=C/c2cc(OC)ccc2OC)c1	none
COc1ccc(OC)c(/C=C/C(=O)OCC(=O)NCc2ccco2)c1	none (no result: Platelet DG rel, HIF act)
O=C(N1CCOCC1)N1CCN(Cc2ccccc2)CC1	none
CC(C)(O)C#Cc1ccc([C@@H]2C[C@H]3CN(c4ccccc4)C(=O)[C@]34CCCN24)s1	none
O=C(C1CC(=O)N(c2ccc(Cl)cc2)C1)N1CCCCCC1 (stereo not given)	none
CC(=O)C1CCCN(C(=O)c2ccc3oc(CCc4ccccc4)nc3c2)C1 (stereo not given)	none
COc1ccc(CC2=C(O)c3ccccc3C(=O)C2=O)cc1	none
COc1cc(C(=O)Oc2ccccc2/C=N/NC(=O)c2ccc(Cl)cc2)cc(OC)c1OC	HIF act 71.0
C/C(=N/NC(=O)c1ccoc1C)c1cccc(NC(=O)C2CC2)c1	none
COc1ccc(/C=N/n2cnn(Cc3ccccc3Cl)c2=S)cc1	none
Cn1cc(C(C[N+](=O)[O-])c2ccccc2)c2ccccc21 (stereo not given)	none
Cc1ccc(S(=O)(=O)Cc2ccc(C(=O)N3CCN(c4cccc(C)c4C)CC3)o2)cc1	Platelet DG rel 94.2
Cc1ccc(C(=O)NC(=S)NCc2cccnc2)c(C)c1	none
Cn1c(=O)c2c(nc(NCc3ccco3)n2C/C=C/c2ccccc2)n(C)c1=O	Platelet DG rel 74
Nc1nc2n(n1)C1(CCCCC1)C1=C(CCCC1)N2	none (no result: NTR1 ag)
NC(=O)c1ccccc1N/C=C/C(=O)c1ccc(F)cc1	none
Cc1cccc(OCCCC(=O)NNC(=O)c2ccccn2)c1	none (no result: Platelet DG rel, HIF act)
O=C(CN1CCCC1)N/N=C/c1c(O)ccc2ccccc12	HIF act 28
Cc1ccc(NC(=O)c2noc3c2CCC3)cc1C	none (no result: NTR1 ag)
Cc1ccc(O)c(/C=N/NC(=O)CN2CCCC2)c1	HIF act 15
COCCn1c(C)cc(C(=O)COC(=O)CCc2ccc(S(=O)(=O)N3CCOCC3)cc2)c1C	none
O=C(N/N=C(\Cc1ncc[nH]1)c1ccccc1)c1ccncc1	none
O=C(COC(=O)c1ccc(Cl)nc1)NCCNC(=O)COC(=O)c1ccc(Cl)nc1	none
Cc1ccc(Cl)c(OCC(=O)Nc2ccccc2C(=O)NC2CC2)c1	Platelet DG rel 53
C(=N\Nc1nc2ccccc2[nH]1)/c1cccc2cccnc12	HIF act 271.2
c1ccc(Cc2nnc(-c3ccccc3)o2)cc1	HIF act 9.7
COc1cc(C(=O)OCC(=O)Nc2ccc(SC(F)F)cc2)cc(OC)c1OC	none
COc1ccccc1OCC(=O)N/N=C/c1c(O)ccc2ccccc12	HIF act 18
c1ccc(-c2nnc(-c3ccccn3)nc2NC2CCCCC2)cc1	HIF act 472
Cc1ccc(-c2cc(C(=O)NCc3ccc4c(c3)OCO4)no2)cc1	none
COCCNC(=O)CSc1nc2sc(C)c(C)c2c(=O)n1-c1ccccc1	none
Cc1cc(=O)[nH]c(N=N/C(=N/Nc2ccc(O)cc2)c2ccccc2)n1	Platelet DG rel inconclusive, HIF act 12
Cc1ccc(C)c(-c2cc(C(=O)Nc3cccnc3)c3ccccc3n2)c1	none
Cc1c(Cl)c(=O)oc2cc(OCC(=O)NCc3cccs3)ccc12	none
Cc1occc1C(=O)N/N=C/c1ccc2c(c1)OCO2	Platelet DG rel 126
COc1cccc2c1nc(C)c1cc(C)oc12	none
O=C(c1ccc(-c2nnc(-c3ccccc3)o2)cc1)N1CCCCCC1	HIF act 40.4 (no result: Platelet DG rel)
CCOC(=O)c1ccc(NC(=S)NC(=O)c2cncc(Br)c2)cc1	none
Cc1cc(NC(=O)CSCC(=O)Nc2cc(C(F)(F)F)ccc2N2CCCC2)no1	none
CCOC(=O)N1CCN(C(=O)C2CCCN(c3ncnc4c3nc3n4CCCCC3)C2)CC1 (stereo not given)	none
Cc1ccnc(N2C(=O)c3ccccc3C2Nc2cccc(C)c2C)c1 (stereo not given)	none
